Records with an inconclusive call do not appear. Calls of active or inactive are those of the source. Calls come from the whole dose curve; as a rule, active = well fitted inhibition curve with a large enough effect; inconclusive = small, poorly fitted or top-dose-only effect; inactive = no such curve, though single readings can be large or run the other way.
The compounds below were run against Rap guanine nucleotide exchange factor 3 (Homo sapiens) (UniProt O95398) (assay: Counterscreen qHTS for antagonist of cAMP-regulated guanine nucleotide exchange factor 3 (EPAC1) (AID 1645888; note: % of control where 0% means no effect)). Conditions: Rap1B-BODIPY-GDP nucleotide exchange, fluorescence; series mostly up to 154 µM.
Rap guanine nucleotide exchange factor 3 (Homo sapiens), sequence (O95398 whole entry, looked up): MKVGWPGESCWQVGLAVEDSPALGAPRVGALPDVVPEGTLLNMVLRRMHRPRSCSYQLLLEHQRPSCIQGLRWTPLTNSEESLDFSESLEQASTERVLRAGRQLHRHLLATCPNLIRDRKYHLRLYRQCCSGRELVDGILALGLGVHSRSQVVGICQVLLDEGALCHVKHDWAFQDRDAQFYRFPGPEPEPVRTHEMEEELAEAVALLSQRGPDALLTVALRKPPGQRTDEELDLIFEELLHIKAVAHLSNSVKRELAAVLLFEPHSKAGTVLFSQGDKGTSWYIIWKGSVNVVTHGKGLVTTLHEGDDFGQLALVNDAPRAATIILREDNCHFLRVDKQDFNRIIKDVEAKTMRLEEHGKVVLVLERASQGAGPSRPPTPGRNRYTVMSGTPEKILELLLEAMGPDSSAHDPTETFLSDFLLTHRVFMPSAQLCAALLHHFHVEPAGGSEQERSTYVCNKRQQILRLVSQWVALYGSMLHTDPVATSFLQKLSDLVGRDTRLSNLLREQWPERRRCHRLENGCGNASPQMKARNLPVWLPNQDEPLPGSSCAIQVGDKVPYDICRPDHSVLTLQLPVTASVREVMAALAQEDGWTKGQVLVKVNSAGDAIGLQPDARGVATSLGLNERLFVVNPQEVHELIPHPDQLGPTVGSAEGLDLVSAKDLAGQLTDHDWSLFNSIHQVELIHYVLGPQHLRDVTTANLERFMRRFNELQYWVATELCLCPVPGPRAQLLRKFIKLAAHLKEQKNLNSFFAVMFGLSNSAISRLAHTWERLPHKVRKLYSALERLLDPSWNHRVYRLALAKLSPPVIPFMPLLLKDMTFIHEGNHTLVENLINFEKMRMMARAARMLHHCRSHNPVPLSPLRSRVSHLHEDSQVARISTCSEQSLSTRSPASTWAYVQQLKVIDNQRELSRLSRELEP
From the text: Assay Provider (PI): Xiaodong Cheng Ph.D. The University of Texas Medical Branch, […], TX MLPCN Grant: NS066510 In multi-cellular eukaryotic organisms, the effects of cAMP are transduced by two ubiquitously-expressed intracellular cAMP receptors, the classic protein kinase A/cAMP-dependent protein kinase (PKA/cAPK) and the more recently discovered exchange protein directly activated by cAMP/cAMP-regulated guanine nucleotide exchange factor (EPAC/cAMP-GEF). Both PKA and EPAC are ubiquitously expressed in all tissues, and an increase in intracellular cAMP levels will lead to the activation of both PKA and EPAC. Therefore, careful dissections of the individual role and relative contribution of EPAC and PKA within the overall cAMP signaling in various model systems are critical for further elucidating the mechanism of cAMP signaling. To date no EPAC-specific antagonists and agonist, as well as isoform-specific agonists have been reported, and developing EPAC-specific pharmacological probes to determine the physiological functions that EPAC play in the overall cAMP-mediated signaling remains a major challenge within the research field. Furthermore, identified regulators of EPAC may lead to new mechanism-based therapeutic strategies specifically targeting the EPAC / cAMP-signaling components as EPAC has been implicated to play important roles in major human pathological conditions such as diabetes, heart disease, and cancer. This qHTS will be used to screen the Molecular Libraries Small Molecule Repository (MLSMR) as a concentration-titration series using the NCGC unique quantitative screening (qHTS) platform to find activators for EPAC1. In addition, this assay will also be used as a counterscreen for the EPAC2 qHTS. This fluorescent based assay is developed and validated for EPAC1 that measures exchange using EPAC effector Rap1 complex with BODIPY-GDP, a GDP analog with a tethered fluorophores. Activators are identified by monitoring the change in fluorescence signal as the exchanged free BODIPY-GDP has a reduced fluorescence compared to Rap1-bound BODIPY-GDP. Increase in signal (activation) is the desired outcome for the EPAC1 agonist while no activity in this assay is desired for the EPAC2 agonist counterscreen. Reference: [1] de Rooij, J., Zwartkruis, F. J., Verheijen, M. H., Cool, R. H., Nijman, S. M., Wittinghofer, A., and Bos, J.L. (1998) Nature 396, 474-477. Kawasaki, H., Springett, G. M., Mochizuki, N., Toki, S., Nakaya, M., Matsuda, M., Housman, D. E., and Graybiel, A. M. (1998) Science 282, 2275-2279.
EPAC1 Counterscreen PROTOCOL TABLE SEQUENCE No. (e.g., 1, 2, 3, etc.); […] (e.g., Cells, Incubation, Reagent, etc.); VALUE and DESCRIPTION. 1. Reagent. 3 uL. [1x] 250 nM Rap1B-BODIPY-GDP, and 50 uM GDP. 2a. Compound. 23 nL. Control 6,572 uM cAMP (working concentration). 2b, 2c. Compound. 23 nL. Control activator and inhibitor; 234 - 30,000 uM cAMP and 16.4 - 10,000 uM. 2d. Compound. 46 nL. MLSMR follow-up library; 0.64 - 10,000 uM. 3. Time. 15 sec, 1000rpm. Centrifuge. 4. Time. 5 min. Incubation at room temperature. 5. Detector. Fluorescence. (Read 1), Ex/Em = 480 nm / 540 nm. 6. Time. 30 min. Incubation at room temperature. 7. Detector. Fluorescence. (Read 2), Ex/Em = 480 nm/ 540 nm. 8. Reagent. 1uL. Dispense either [4x] 10 uM cAMP or buffer. 9. Time. 15 sec, 1000 rpm. Centrifuge. 10. Time. 5 min. Incubation at room temperature. 11. Detector. Fluorescence. (Read 3), Ex/Em = 480 nm / 540 nm. 12. Time. 30 min. Incubation at room temperature. 13. Detector. Fluorescence. (Read 4), Ex/Em = 480 nm / 540 nm. NOTES (numbers refer to Sequence numbers above; values are from representative experiments) 1. Medium-binding black solid-bottom Greiner plates (789176-F). Dispense 3 uL of [1x] 250 nM Rap1B-BODIPY-GDP, and 50 uM GDP into columns 1 to 48. 2a. Control compound cAMP (6,572 uM, column 3, rows 1 to 32) single pin-transferred for a [final] of 50 uM. 2b. […]
With `COC(=O)C1=C(c2cc3ccccc3s2)C[C@@H]2CC[C@H]1N2C(=O)NC1CC1` the outcome was “inactive”. In the case of `O=C1NC(=O)N(Cc2ccc(F)cc2)C(=O)/C1=C\c1ccc([N+](=O)[O-])s1`, the outcome was “inactive”. For `CCOC(=O)[C@]12Cc3cc(Cl)ccc3[C@H]1N(Cc1ccccc1)C(=O)c1ccccc12`, the outcome was “inactive”. For `CN1CCN2c3ccc(N)cc3CC3(C(=O)NC(=O)NC3=O)C2C1` (stereo not given), the outcome was “inactive”. With `Nc1c2c(nc3sc4c(c13)CCCC4)CCCC2` the activity change, negative = inhibition was 4.03% [at 30.8 µM] (inactive). `N/C(=N\N=C/c1ccc(-c2ccc(O)c(C(=O)O)c2)o1)N[N+](=O)[O-]` was tested, and the outcome was “inactive”. In the case of `CCOC(=O)c1cc(CC)sc1/N=C/C1C(=O)NC(=S)NC1=O`, the activity change, negative = inhibition was -8.68% [at 30.8 µM] (inactive). `Cc1cc(OC(C)C(=O)N[C@H](C(=O)O)c2ccccc2)c2c3c(c(=O)oc2c1)CCC3` (stereo not given in full) was tested, and the outcome was “inactive”. In the case of `Cn1cc(/C=C2\C(=O)NC(=O)N(c3ccccc3)C2=O)c2ccccc21`, the outcome was “inactive”. In the case of `O=c1cc(C(F)(F)F)c2cc3c4c(c2o1)CCCN4CCC3`, the outcome was “inactive”. With `COC(=O)C1C2c3ccccc3C(c3ccccc32)C1(C)C(=O)OC` (stereo not given) the activity change, negative = inhibition was 4.93% [at 30.8 µM] (inactive). For `Oc1c(Cl)cccc1Cc1cc(Cl)cc(Cl)c1O`, the outcome was “inactive”. `Nc1cc(Cl)c2nonc2c1[N+](=O)[O-]` was tested, and the activity change, negative = inhibition was -3.15% [at 30.8 µM] (inactive). With `CCC(=NCCCO)c1c(O)n(-c2ccc(OC)cc2)c(=O)[nH]c1=O` the activity change, negative = inhibition was -14.3% [at 30.8 µM] (inactive). `CCCCn1c(NS(=O)(=O)c2ccc(C)cc2)c(C(=O)OCC)c2nc3ccccc3nc21` was tested, and the outcome was “inactive”. With `CCOC(=O)[C@]12Cc3cc(Cl)ccc3[C@H]1N(C1CCCCC1)C(=O)c1ccccc12` the outcome was “inactive”. `CN1C(=O)/C(=C/c2cccn2-c2ccc3ccccc3c2)C(=O)NC1=S` was tested, and the outcome was “inactive”. For `O=C1NC(=O)N(Cc2ccc(F)cc2)C(=O)/C1=C\c1ccoc1`, the outcome was “inactive”. `O=C1NC(=O)N(c2cccc(Cl)c2)C(=O)/C1=C\c1ccc(Sc2nc3ccccc3[nH]2)o1` was tested, and the activity change, negative = inhibition was 2.39% [at 30.8 µM] (inactive). In the case of `O=c1[nH]c(=S)n(-c2ccc(Cl)cc2)c(O)c1C=Nc1ccc(N2CCOCC2)cc1`, the outcome was “inactive”. `Cn1cc(C=C2C(=O)NC(=O)NC2=O)c2ccccc21` was tested, and the outcome was “inactive”. In the case of `CCOC(=O)[C@]12Cc3cc(C)ccc3[C@H]1N(Cc1ccccc1)C(=O)c1ccccc12`, the outcome was “inactive”. In the case of `O=C1NC(=S)NC(=O)C1=Cc1cccc2cc3ccccc3cc12`, the outcome was “inactive”. `COc1cc2c(cc1OC)-c1c(OC)c(OC)cc3c1[C@H](C2)N(C)CC3` was tested, and the activity change, negative = inhibition was 10.1% [at 30.8 µM] (inactive). In the case of `O=C1NC(=O)N(Cc2ccccc2)C(=O)/C1=C/C=C/c1ccco1`, the activity change, negative = inhibition was -0.901% [at 30.8 µM] (inactive). For `Cc1cccc(CN2C(=O)CN=C(c3ccccc3)c3cc(Cl)ccc32)c1`, the outcome was “inactive”. With `Cc1ccc(N2C(=O)NC(=O)/C(=C\c3cc(C)n(-c4sc5c(c4C#N)CCCC5)c3C)C2=O)cc1` the outcome was “inactive”. For `O=C1NC(=S)NC(=O)C1=Cc1cccn1-c1ccc(O)cc1`, the activity change, negative = inhibition was -4.08% [at 30.8 µM] (inactive). `Cn1cccc1/C=C1/C(=O)NC(=O)N(Cc2ccccc2)C1=O` was tested, and the outcome was “inactive”. With `Cn1cccc1/C=C1\C(=O)NC(=O)N(Cc2ccccc2)C1=O` the outcome was “inactive”. With `COCCNC(=O)Cn1cc(/C=C2\C(=O)NC(=O)N(c3ccccc3F)C2=O)c2ccccc21` the outcome was “inactive”. `OC1/C(=C/c2ccc(C(F)(F)F)cc2)N2CCC1CC2` (stereo not given) was tested, and the outcome was “inactive”. `O=C(c1cc(-c2ccc(Cl)cc2)n(-c2ccc(Cl)cc2Cl)n1)N1CCOCC1` was tested, and the outcome was “inactive”. For `CN(C)CC(C(=O)Cc1ccccc1)c1ccccc1` (stereo not given), the outcome was “inactive”. In the case of `Cn1cccc1/C=C1/C(=O)NC(=O)N(Cc2ccc(F)cc2)C1=O`, the outcome was “inactive”. In the case of `CCOC(=O)c1cc(CC)sc1/N=C/c1c(O)[nH]c(=S)[nH]c1=O`, the outcome was “inactive”. `CC(=O)C1C2c3ccccc3O[C@@]1(C)N=c1s/c(=C/c3ccoc3)c(=O)n12` (stereo not given in full) was tested, and the outcome was “inactive”. In the case of `CCCOC(=O)c1ccccc1C(=O)OCCC`, the activity change, negative = inhibition was -2.66% [at 30.8 µM] (inactive). For `CCOC(=O)c1c(-c2ccccc2)oc2ccc(OC(=O)N(C)C)cc12`, the outcome was “inactive”. `CCOC(=O)[C@]12Cc3ccc(C)cc3[C@H]1N(C1CCCCC1)C(=O)c1cc(OC)ccc12` was tested, and the outcome was “inactive”.

— PubChem BioAssay (NCATS)
